From PubChem BioAssay (NCATS) come the findings set out here.

Records with an inconclusive call do not appear. Unmarked numbers belong to inactive results. Active and inactive are the calls of the source. The call rests on the fitted dose curve; in most records, active means well fitted inhibition curve with a large enough effect; inconclusive means small, poorly fitted or top-dose-only effect; inactive means no such curve, though single readings can be large or run the other way.
On the % scale 0 is the no-effect control and ±100 the full control effect; potency means the concentration at half of the fitted maximal effect.

In the assay the target is Cytochrome P450 2C19 (Homo sapiens) (UniProt P33261). Briefly: qHTS Assay for Inhibitors and Substrates of Cytochrome P450 2C19 (AID 899). Further: nearly all actives have a fitted effect of over 60% in size. Conditions: recombinant CYP2C19, luciferin-H EGE luminescence; series mostly up to 57.1 µM; activity, negative = inhibition: at the top concentration. The procedure: NIH Molecular Libraries Screening Centers Network [MLSCN]
Cytochrome P450 2C19 (Homo sapiens), sequence (P33261 whole entry, looked up): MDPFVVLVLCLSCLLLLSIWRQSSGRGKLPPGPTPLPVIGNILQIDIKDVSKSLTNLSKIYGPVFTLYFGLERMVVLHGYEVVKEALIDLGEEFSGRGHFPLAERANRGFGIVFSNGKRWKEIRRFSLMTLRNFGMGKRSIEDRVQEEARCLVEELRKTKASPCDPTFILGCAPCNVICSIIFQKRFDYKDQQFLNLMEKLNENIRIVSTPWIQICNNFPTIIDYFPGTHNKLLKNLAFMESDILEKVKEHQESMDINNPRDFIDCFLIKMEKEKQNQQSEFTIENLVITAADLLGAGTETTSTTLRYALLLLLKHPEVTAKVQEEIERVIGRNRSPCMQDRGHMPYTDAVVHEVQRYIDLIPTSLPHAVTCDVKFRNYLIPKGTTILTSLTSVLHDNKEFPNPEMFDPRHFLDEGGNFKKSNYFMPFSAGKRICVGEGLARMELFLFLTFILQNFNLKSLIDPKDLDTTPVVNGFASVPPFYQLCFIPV
NIH Chemical Genomics Center [NCGC]
The P450 gene superfamily is involved in the metabolism and clearance of xenobiotics. This assay used human CYP2C19 to measure the hydroxylation of ethylene glycol ester of 6' deoxyluciferin (Luciferin-H EGE; […]) to luciferin. The luciferin is then measured by luminescence after the addition of a luciferase detection reagent. Luciferin-H EGE concentration in the assay was equal to its KM for CYP2C19. Inhibitors and some substrates limit the production of luciferin, and decrease measured luminescence.
NCGC Assay Protocol Summary:
Two uL of enzyme and substrate mix (final concentrations: 5nM CYP2C19, 10uM Luciferin-H EGE, 50mM KPO4) were dispensed into a white, solid bottom 1536-well microtiter plate. 23nL of compound was transferred by a pin tool. The plate was incubated at 37C for 10 min. Two uL of an NADPH regeneration solution (Promega supplied reagent) was dispensed and the reaction was allowed to continue for 60 min at 37C. Then the reaction was stopped by reconstituted luciferin detection buffer. After another 20 min of incubation the plate was read on the ViewLux (Perkin Elmer) at 60 sec exposure and 2x2 binning. This protocol was carried out with Promega-Glo reagents and further information can be found at http://www.promega.com/tbs/tb325/tb325.pdf. Data were normalized to the to AC100 inhibition (57uM ketoconazole).
Keywords: P450, CYP2C19, Luciferase, MLSMR, MLSCN, NIH Roadmap, qHTS, NCGC
For orientation: In qHTS, concentration-response curves come from the screen itself.
On to `O=c1cc(-c2ccccc2O)oc2cc(O)cc(O)c12`, for which the Potency was 3980 nM (active).
As for `NCCC[C@@H](CC(=O)N[C@@H]1CCNC[C@H]1C(=O)N[C@H](CC(=O)N[C@@H](CCC(=O)O)CC(=O)O)Cc1c[nH]c2ccccc12)NC(=O)C[C@H](CO)NC(=O)[C@@H]1CCCC[C@H]1N`, the “activity, negative = inhibition” value was -30.6%.
With `C[C@@H](C(=O)NCc1ccccn1)[C@@H]1C[C@@]1(C)[C@@H](NC(=O)OCc1ccccc1)c1ccccc1`, the Potency is 2510 nM (active).
As for `CC(C)C[C@@H](CC(=O)N[C@H](CC(=O)N[C@@H]1CCNC[C@H]1C(=O)N[C@H](CC(=O)N[C@@H](CCC(=O)O)CC(=O)O)Cc1c[nH]c2ccccc12)C(C)C)NC(=O)[C@@H]1CCCC[C@H]1N`, the “activity, negative = inhibition” value is -23%.
On to `CC(=O)Oc1cc(OC(C)=O)c2c(=O)cc(-c3ccc(OC(C)=O)c(OC(C)=O)c3)oc2c1`, for which the “activity, negative = inhibition” value was -36.2%.
With `COc1ccccc1C[C@@H](Cc1nc2ccccc2[nH]1)c1nc2ccccc2[nH]1`, the Potency is 1580 nM (active).
For `CC(C)(C)c1cc(Br)c(O)c(CN(Cc2cc(C(C)(C)C)cc(Br)c2O)C2CCCCC2)c1`, the Potency was 631 nM (active).
In the case of `CC[C@H]1C(=O)OC[C@@H]1Cc1cncn1C`, the “activity, negative = inhibition” value is -38.6%.
The same measure, in the same setting: with `CC(C)C[C@@H](CC(=O)N[C@H](CC(=O)N[C@@H]1CCCC[C@H]1C(=O)N[C@H](CC(=O)N[C@@H](CCC(=O)O)CC(=O)O)Cc1ccccc1)C(C)C)NC(=O)[C@@H]1CNCC[C@H]1N` the figure was 15.8%.
For `CC(C)[C@@H](CC(=O)N[C@@H]1CCCC[C@H]1C(=O)N[C@H](CC(=O)N[C@@H](CCC(=O)O)CC(=O)O)Cc1ccccc1)NC(=O)C[C@H](Cc1c[nH]c2ccccc12)NC(=O)[C@@H]1CNCC[C@H]1N`, the “activity, negative = inhibition” value was -24.4%.
Take `COC(=O)[C@@]1(Cc2ccc(OC)cc2)[C@H]2c3cc(C(=O)N(C)C)[nH]c3C[C@H]2CN1C(=O)c1ccccc1`: the Potency is 5010 nM (active).
On to `COc1cc2nc(N3CCN(C(=O)[C@H]4COc5ccccc5O4)CC3)nc(N)c2cc1OC`, for which the result was inactive.
On to `C[C@@H](C(=O)NCc1ccc(S(C)(=O)=O)cc1)[C@@H]1C[C@@]1(C)[C@@H](NC(=O)OCc1ccccc1)c1ccccc1`, for which the Potency was 1260 nM (active).
As for `CC(=O)N[C@@H](c1ccccc1)[C@]1(C)C[C@H]1[C@@H](C)C(=O)Nc1ccc2ccccc2c1`, the Potency is 398 nM (active).
With `COC(=O)[C@@]1(Cc2ccc(OC)cc2)[C@H]2c3cc(C(=O)N4CCCC4)n(Cc4cc(F)cc5c4OCOC5)c3C[C@H]2CN1C(=O)c1ccccc1`, the Potency is 7940 nM (active).
In the case of `COc1ccc(-c2coc3ccc(O[C@@H]4O[C@@H](COC(C)=O)[C@@H](OC(C)=O)[C@@H](OC(C)=O)[C@H]4OC(C)=O)c(OC(C)=O)c3c2=O)cc1`, the “activity, negative = inhibition” value was 13.6%.
On to `CC(C)C1=CC2=CC[C@H]3[C@@](C)(CCC[C@]3(C)C(=O)O)[C@@H]2CC1`, for which the Potency is 25100 nM (active).
For `CCCC[C@@H]1C[C@H]1C(NC(=O)c1cccs1)c1ccc(Cl)cc1` (stereo not given in full), the Potency is 79.4 nM (active).
Regarding `NCCC[C@@H](CC(=O)N[C@@H]1CCCC[C@H]1C(=O)N[C@H](CC(=O)N[C@@H](CCC(=O)O)CC(=O)O)Cc1c[nH]c2ccccc12)NC(=O)C[C@H](CO)NC(=O)[C@@H]1CCCC[C@H]1N`, the “activity, negative = inhibition” value is -28.7%.
Consider `CC(C)C[C@@H](CC(=O)N[C@@H](CCC(=O)O)CC(=O)O)NC(=O)[C@@H]1CCCC[C@H]1NC(=O)C[C@H](CCCN)NC(=O)C[C@H](Cc1ccccc1)NC(=O)[C@@H]1CCCC[C@H]1N`, for which the “activity, negative = inhibition” value is 2.87%.
Take `COc1ccc([C@@H]2CC(=O)c3c(O)cc(O[C@@H]4O[C@@H](CO[C@@H]5O[C@@H](C)[C@@H](O)[C@@H](O)[C@H]5O)[C@@H](O)[C@@H](O)[C@H]4O)cc3O2)cc1O`: the “activity, negative = inhibition” value is -26.5%.
Regarding `CC(C)C[C@@H](CC(=O)N[C@@H](CCC(=O)O)CC(=O)O)NC(=O)[C@@H]1CCCC[C@H]1NC(=O)C[C@@H](NC(=O)C[C@H](Cc1c[nH]c2ccccc12)NC(=O)[C@@H]1CNCC[C@H]1N)C(C)C`, the “activity, negative = inhibition” value was -44.6%.
As to `CC(C)C[C@@H](CC(=O)N[C@@H](CCC(=O)O)CC(=O)O)NC(=O)[C@@H]1CCCC[C@H]1NC(=O)C[C@H](CCCN)NC(=O)C[C@H](Cc1c[nH]c2ccccc12)NC(=O)[C@@H]1CNCC[C@H]1N`, the “activity, negative = inhibition” value is -40.3%.
For the compound `COC(=O)[C@@]1(Cc2ccccc2)[C@H]2c3cc(C(=O)N4CCCC4)n(Cc4cccc5ccccc45)c3C[C@H]2CN1C(=O)c1ccccc1`, the Potency was 2510 nM (active).
On to `CC(C)[C@@H](CC(=O)N[C@@H]1CCCC[C@H]1C(=O)N[C@H](CC(=O)N[C@@H](CCC(=O)O)CC(=O)O)Cc1ccccc1)NC(=O)C[C@H](Cc1ccccc1)NC(=O)[C@@H]1CCCC[C@H]1N`, for which the “activity, negative = inhibition” value is -29.2%.
Turning to `O=c1c(O)c(-c2ccccc2)oc2cc(O)cc(O)c12`, the Potency is 3980 nM (active).
`CCCC[C@@H]1C[C@H]1C(NC(=O)c1ccco1)c1ccccc1` (stereo not given in full): the Potency was 1260 nM (active).
Turning to `Clc1ccc(CO[C@@H](Cn2ccnc2)c2ccc(Cl)cc2Cl)cc1`, the Potency was 63.1 nM (active).
Regarding `O=c1cc(-c2ccccc2O)oc2c(O)c(O)ccc12`, the Potency was 1260 nM (active).
As to `CCC/C=C(\CCC)C(NC(=O)c1cccs1)c1ccc(C(F)(F)F)cc1` (stereo not given), the Potency is 316 nM (active).
Consider `CCC/C=C(\CCC)C(NS(=O)(=O)c1cccs1)c1ccc(C(=O)OC)cc1` (stereo not given), for which the Potency was 794 nM (active).
Regarding `CCCC/C=C/C(NC(=O)c1ccccc1)c1ccccc1` (stereo not given), the Potency was 7940 nM (active).
Regarding `O=C(O)[C@H]1C[C@@H](CP(=O)(O)O)CCN1`, the Potency is 7940 nM (active).
With `NCCC[C@@H](CC(=O)N[C@@H]1CCNC[C@H]1C(=O)N[C@H](CC(=O)N[C@@H](CCC(=O)O)CC(=O)O)Cc1ccccc1)NC(=O)C[C@H](Cc1ccccc1)NC(=O)[C@@H]1CNCC[C@H]1N`, the “activity, negative = inhibition” value is -12.9%.
With `CCc1cccc2c(-c3ccccc3)c3c(nc12)OCC3`, the Potency was 7940 nM (active).
On to `NCCC[C@@H](CC(=O)N[C@@H]1CCCC[C@H]1C(=O)N[C@H](CC(=O)N[C@@H](CCC(=O)O)CC(=O)O)Cc1ccccc1)NC(=O)C[C@H](CO)NC(=O)[C@@H]1CNCC[C@H]1N`, for which the “activity, negative = inhibition” value is -54.4%.
For the compound `N=C1[C@@H](O)[C@]2(I)c3ccccc3N3C(=N)[C@H](O)[C@@H]4c5ccccc5N1[C@@H]4[C@@H]32`, the Potency was 3160 nM (active).
`O=c1c(O)c(-c2ccc(O)cc2)oc2cc(O)ccc12`: the Potency is 15800 nM (active).
On the same count and under the same terms, with `FC(F)(F)c1ccccc1-c1nc(Nc2ccncc2)c2ccccc2n1` the figure was 2000 nM (active).
Regarding `CC(C)C[C@@H](CC(=O)N[C@@H](CCC(=O)O)CC(=O)O)NC(=O)[C@@H]1CNCC[C@H]1NC(=O)C[C@@H](NC(=O)C[C@H](CO)NC(=O)[C@@H]1CCCC[C@H]1N)C(C)C`, the “activity, negative = inhibition” value is -19.6%.
